Assay outcomes (PubChem BioAssay)
KB-3-1 tox = qHTS assay for MDR1-selective chemotherapeutics: Primary screen using the parental adenocarcinoma cell KB-3-1 | Potency, µM (highest dose often 46.1 µM), hits mostly cytotoxic | hit rate 1.4% among 400,000 | AID 1347075, 2019 | KB-3-1 viability, CellTiter-Glo ATP luminescence, 72 h; note: % is set by controls: 0 for no effect and ±100 for the full control effect; nearly all actives have a fitted effect of over 60% in size
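KB-3-1 cells, DMEM (no phenol red) + 10% FBS; compound by pin transfer, 72 h, 37 °C. Readout: CellTiter-Glo luminescence after 10 min. Data normalized, curve-fitted.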
ATXN2 expr inh = Primary qHTS for Inhibitors of ATXN expression; HEK-293 ATXN2-luciferase reporter, luminescence, 24 h; Potency, µM (top dose mostly 57 µM), inactives show top-dose activity change, negative = inhibition, hits mostly inhibitors; hit rate 0.72% among 360,000; note: % is set by controls: 0 for no effect and ±100 for the full control effect; nearly all actives have a fitted effect of over 55% in size
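ATXN2-luciferase reporter cells (luciferase flanked by upstream and downstream ATXN2 gene portions) were treated 24 h at 37 °C with compounds at up to 57 uM. SteadyGlo luminescence gave expression; GF-AFC fluorescence gave viability.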
HT1080NT lethal = qHTS for induction of synthetic lethality in tumor cells producing 2HG: qHTS for the HT-1080-NT fibrosarcoma cell line | HT-1080-NT fibrosarcoma viability, CellTiter-Glo ATP luminescence, 48 h | Potency, µM (doses to about 46.1 µM), for inactives: at the highest dose activity, negative = less viability, most hits filed as cytotoxic | hit rate 1.6% among 360,000 | AID 686970, 2013;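 note: NT is the 2HG producing partner of a matched IDH1 knockdown line; 0% = DMSO-treated cells and -100% = media-only wells without cells; nearly all actives have a fitted effect of over 55% in size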
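Fibrosarcoma NT cells, 750 per well in 5% FBS RPMI, were exposed to compound for 48 hours. Viability: CellTiter-Glo luminescence.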
KB-V1 cytotox = qHTS assay for MDR1-selective chemotherapeutics: Primary screen using the drug-selected MDR subline cells KB-V1; KB-V1 MDR cells viability, CellTiter-Glo, 72 h; Potency, µM (series often up to 46.1 µM), usual class: cytotoxic; hit rate 3.4% among 400,000; AID 1347076, 2019; note: % is set by controls: 0 for no effect and ±100 for the full control effect; nearly all actives have a fitted effect of over 60% in size
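KB-V1 MDR subline cells in DMEM (phenol-red free, 10% FBS) exposed to compounds in qHTS concentration series for 72 h at 37 degrees C. Viability read by CellTiter-Glo luminescence; concentration-effect curves fitted after normalization and correction.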
ATXN viability = Viability Counterscreen for Primary qHTS for Inhibitors of ATXN expression; S2 cells (HEK-293 line with an ATXN2-luciferase reporter) viability, CellTiter-Fluor protease fluorescence, 24 h; Potency, µM (doses to about 56.7 µM), hits mostly cytotoxic; hit rate 0.49% among 400,000; AID 651635, 2014; note: nearly all actives have a fitted effect of over 40% in size
HT1080 IDH1KD tx = qHTS for induction of synthetic lethality in tumor cells producing 2HG: qHTS for the HT-1080-IDH1KD cell line; HT-1080 IDH1 knockdown viability, ATP luminescence, 48 h; Potency, µM (doses to about 46.1 µM), for the others: top-dose activity, negative = toxicity, usual class: cytotoxic; hit rate 2% among 360,000; AID 686971, 2013;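 note: 0% = DMSO wells and -100% = cell-free medium wells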
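Knockdown cells (IDH1KD HT-1080) received compounds 2 h after plating at 750 cells/well and were kept 48 h at 37 °C in 5% FBS RPMI. A CellTiter-Glo luminescence read gave % activity for curve fitting.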
Active calls of the source: *; i = inactive; ? = inconclusive; nt = no result shown; ! = not active in a repeat; [ ] = remark or other dose. Hits are enriched below; roughly 6.2% of the tested compounds scored in any of these assays. Calls come from the whole dose curve; as a rule, active = well fitted curve in the direction sought with a large enough effect; inconclusive = small, poorly fitted or top-dose-only effect, or another doubt; inactive = no such curve, though single readings can be large; an effect the other way counts as inactive or inconclusive. Potency is the fitted concentration of half-maximal effect.

SMILES	KB-3-1 tox	ATXN2 expr inh	HT1080NT lethal	KB-V1 cytotox	ATXN viability	HT1080 IDH1KD tx
COc1cccc(C2C=C(c3ccc(OC)cc3OC)Nc3nnnn32)c1 (stereo not given)	?	?	-21.9%	23.1µM*	nt	-12.7%
CCOC(=O)c1c(-c2ccc(C)o2)csc1NC(=O)CN1CCCCC1	i	8.0%	?	?	i	?
O=[N+]([O-])c1cc(C(F)(F)F)cc([N+](=O)[O-])c1NCCCNc1ccc([N+](=O)[O-])c2cccnc12	i	-15.2%	-10.5%	10.3µM*	i	1.6%
Cc1ncc(CO)c2c1Oc1nc(-c3ccccc3)nc(SCC(=O)N3CCCCC3)c1C2	i	-38.6%	?	i	14.1µM*	-15.6%
COc1cc(C2C(C#N)=C(C)NC3=C2C(=O)c2ccccc23)cc(OC)c1OC (stereo not given)	2.06µM*	-8.2%	0.891µM*	?	?	0.794µM*
Cc1cc(C)cc(NC(=O)C(C)N2Cc3ccccc3C2=O)c1 (stereo not given)	i	nt	nt	i	nt	nt
O=C(N/N=C/c1c(O)ccc2ccccc12)c1ccc(Br)o1	?	2.82µM*	?	?	nt	5.8µM*
Cc1ccc(/C=N/NC(=O)c2ccc3ccccc3c2)s1	5.8µM*	11.7%	?	?	i	2.31µM*
Cc1ccc(NC2=CC(=O)CC(c3ccccc3)C2)cc1 (stereo not given)	?	4.2%	2.91µM*	?	i	2.91µM*
O=C1C(=O)N(C2CCN(S(=O)(=O)c3ccccc3)CC2)CCN1Cc1ccccc1	i	5.7%	nt	i	i	nt
Cn1ccc2cc(-c3ccc4ncnc(NCc5cccs5)c4c3)ccc21	18.4µM*	?	nt	?	?	nt
CCC1=NN(C(=O)C(=O)Nc2ccccc2OC)C(O)(C(F)(F)F)C1 (stereo not given)	i	0.3%	2.82µM*	i	i	1.41µM*
Cc1cc(C(=O)OCC(=O)NCc2ccco2)c(C)n1-c1ccc(F)cc1	?	-0.4%	?	1.3µM*	i	?
COc1ccc(C(=O)NCCc2nnc3n2CCN(CC2CC=CCC2)CC3)cc1 (stereo not given)	nt	nt	nt	nt	i	nt
CC(C)(C)CC(=O)NCC(c1ccc2c(c1)OCO2)N1CCN(c2ccccc2)CC1 (stereo not given)	i	-14.0%	nt	i	i	nt
Cc1ccc(-c2csc3ncnc(Sc4nnnn4C4CC4)c23)cc1	?	nt	nt	i	nt	nt
CCN(CC)CC(O)Cn1c2ccccc2c2ccccc21 (stereo not given)	i	-21.3%	-21.7%	i	i	-16.9%
COc1ccc(C(=O)c2cn(Cc3ccccc3)c3ccccc3c2=O)cc1OC	i	-19.5%	nt	i	?	nt
C[C@@H](C(=O)NC1CCN(Cc2ccccc2)CC1)N1C(=O)N2CCc3c([nH]c4ccccc34)[C@@]2(C)C1=O	i	-25.7%	-1.6%	i	i	0.9%
CCc1ccc(CNC(=O)CCCn2ccc3cc(S(=O)(=O)N4CCCC4)ccc32)cc1	5.8µM*	?	nt	?	12.6µM*	nt
Cc1cccc(C)c1NC(=O)Cn1c(=O)n(Cc2ccccc2)c(=O)c2c(C)c(C(=O)N(C)C)sc21	i	0.9%	nt	i	i	nt
COc1ccc(O)c(CN2CCC3(CCC(CNC(=O)C4CCCO4)O3)CC2)c1 (stereo not given)	nt	nt	nt	nt	i	nt
Cc1ccc(C)c(Nc2nc(NCc3ccco3)nc3nccnc23)c1	i	nt	nt	i	nt	nt
Cc1ccc(-c2nnc(SC(C)C(=O)NCc3ccco3)n2C)cc1 (stereo not given)	i	nt	nt	i	nt	nt
CC(CCc1ccccc1)NCc1ccc(Cl)cc1Cl (stereo not given)	i	-17.5%	2.9%	i	i	-0.4%
SMILES	KB-3-1 tox	ATXN2 expr inh	HT1080NT lethal	KB-V1 cytotox	ATXN viability	HT1080 IDH1KD tx
CC(=O)N(C)c1cc([N+](=O)[O-])ccc1OCc1ccccc1	i	9.2%	0.0%	20.6µM*	i	-3.9%
Cc1nc2c3ccccc3nc(NNC(=O)CCC(=O)N3CCN(c4cccc(Cl)c4)CC3)n2n1	i	nt	nt	i	nt	nt
COCCn1c(-c2ccc(C)cc2)nc2oc3cc(OC)ccc3c(=O)c2c1=O	i	nt	11.2%	i	i	3.6%
Cn1c(SCC(=O)Nc2cccc(Br)c2)nnc1-c1cc2ccccc2o1	i	?	-4.0%	16.4µM*	?	0.6%
CCOc1ccc(NC(=O)c2nn(C)c3c2CS(=O)(=O)c2ccccc2-3)cc1	i	2.2%	nt	i	i	nt
COc1ccc(C(CC(=O)O)NC(=O)c2cc3ccccc3oc2=O)cc1OC (stereo not given)	i	10.6%	nt	i	i	nt
COc1ccc(CCNC(=O)Cc2ccc(OCc3ccccc3)c(OC)c2[N+](=O)[O-])cc1OCc1ccccc1	?	2.3%	-0.5%	2.59µM*	i	0.4%
CN(C(=O)CSc1ncnc2sccc12)C1CCS(=O)(=O)C1 (stereo not given)	i	-7.7%	13.1%	?	i	-1.5%
COc1cc(/C=C/c2ccc3cccc(O)c3n2)cc(Cl)c1OC	?	30.1%	?	?	?	?
Cc1ccc(CCNc2ncnc(Cl)c2N)cc1	?	4.6%	0.651µM*	?	i	?
COc1ccc(-c2cc3ncc(-c4ccccc4)c(N)n3n2)cc1	i	53.1%	?	?	i	?
COc1ccc(OC)c(NC(=O)CN(Cc2ccc(F)cc2)C2CCCCC2)c1	16.4µM*	-19.8%	?	?	i	?
CCCCC(=O)NC(=S)Nc1cccc(Cl)c1N1CCCCC1	i	3.4%	0.3%	20.6µM*	i	-15.5%
CN(CC(=O)NCc1cccs1)S(=O)(=O)c1cccc2nsnc12	i	3.5%	-1.1%	20.6µM*	i	-0.1%
Cc1c(C(=O)NCc2ccc3c(c2)OCCO3)sc(=O)n1Cc1cccc(C(F)(F)F)c1	?	-35.9%	-25.8%	7.31µM*	i	?
CN(Cc1ccccc1)CC(O)COc1ccc(CNCc2ccc(Cl)s2)cc1 (stereo not given)	i	?	20.6µM*	i	?	?
Cc1ncc(CO)c2c1Oc1nc(-c3ccccc3)nc(SCC(=O)N3CCOCC3)c1C2	i	-1.8%	-13.9%	i	i	-9.5%
CC(=O)c1ccc(N2C(=O)C3C(C2=O)C(C(=O)c2ccc(Cl)cc2)N2CCCC32)cc1 (stereo not given)	?	36.7%	16.4µM*	?	i	?
O=C1NC(Cc2ccc(O)cc2)c2nc3cc(F)c(F)cc3c(=O)n2-c2cc3ccccc3cc21 (stereo not given)	?	?	?	i	nt	18.4µM*
